# ChEMBL document CHEMBL3988442, “University of Dundee, Small-Polar-MMV Screening Library” (2021)
# Hit rate of the full screen: of about 69,000 compounds, about 420 (0.61%) showed an effect of 50% or more. Many of the other results were omitted from the sample, so strong results are more common in it than they were.
# Molecular target: T1, Histidine--tRNA ligase (Leishmania infantum) (UniProt A4I591)
# T1 sequence (whole entry): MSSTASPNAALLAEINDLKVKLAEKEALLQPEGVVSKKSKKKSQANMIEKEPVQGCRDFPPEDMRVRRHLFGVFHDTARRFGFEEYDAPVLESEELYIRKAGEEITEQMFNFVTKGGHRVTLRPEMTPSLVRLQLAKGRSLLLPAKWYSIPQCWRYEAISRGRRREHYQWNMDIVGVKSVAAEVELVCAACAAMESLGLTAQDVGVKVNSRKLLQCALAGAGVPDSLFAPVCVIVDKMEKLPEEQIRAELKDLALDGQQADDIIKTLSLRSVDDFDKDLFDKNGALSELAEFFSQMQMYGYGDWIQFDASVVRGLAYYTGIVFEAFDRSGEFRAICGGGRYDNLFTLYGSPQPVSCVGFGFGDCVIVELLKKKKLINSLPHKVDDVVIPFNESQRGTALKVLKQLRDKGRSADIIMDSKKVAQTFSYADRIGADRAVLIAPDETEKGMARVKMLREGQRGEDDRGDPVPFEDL
# Assay: Leishmania infantum Histidine tRNA synthetase (LdHisRS)
# Assay type: functional
# Design: scale not given: in the data most compounds retested in dose-response had high values
# Settings: 30 µM
row,Structure (SMILES),Percent Effect [%]
1,Cc1cccc2cc(CN3CCCN4CCC[C@H]4C3)c(=O)[nH]c12,17.5
2,CCNCCc1nc2cc(F)ccc2[nH]1,25.8
3,c1cc(COC[C@]23COC[C@H]2CN(Cc2ccsc2)C3)ccn1,10.1
4,CN1C(Cn2cccn2)C[C@@H]2CN(Cc3cccnc3)CC[C@@H]21 (stereo not given in full),13.7
5,CNCCc1nc2cc(F)ccc2[nH]1,55.3
6,CNc1ncccc1CN1CCN2CCN(C)CC2C1 (stereo not given),6.33
7,Clc1cc(CN2CCCN3CCCC3C2)c2ncccc2c1 (stereo not given),62.9
8,COc1ccc(CCN)cc1-c1ccc(C(N)=O)cc1,71.8
9,CNC(=O)[C@H]1C[C@@H]2CN(c3cc(OC)ncn3)C[C@@H]2N1C(C)C,-7.02
10,COc1ccc(CCN)cc1-c1ccc(O)cc1,-4.22
11,Cc1noc(C)c1CN1CC[C@H]2OCC[C@@]2(C(=O)N2CCCO2)C1,17.6
12,COc1ccc2c(c1)c(C(=O)Nc1nnn[nH]1)cn2C,18.8
13,O=C1[C@H]2CN(Cc3ccccn3)C[C@H]2CN1c1ccsc1,6.42
14,COc1ccc(CCN)cc1-c1ccc(S(C)(=O)=O)cc1,23.9
15,c1cnc(N2CCO[C@H]3CN(CC4CCOCC4)C[C@H]32)nc1,11.7
16,COc1ccc2c(c1)c(C(=O)Nc1n[nH]c(C(C)C)n1)cn2C(C)C,22.9
17,CNCCc1nc2cc(Cl)ccc2[nH]1,14.6
18,O=C1[C@@H]2CCN(C3CCC3)C[C@@H]2OCCN1Cc1ccncc1,17.2
19,COc1ccc2c(c1)c(C(=O)Nc1nnn[nH]1)cn2C(C)C,52.1
20,O=C1[C@H]2CN(CC3CC3)C[C@H]2CN1c1ccsc1,3.01
